Consider six compounds from PubChem BioAssay (NCATS).

The nature of assay [1]: AP1 Signaling Pathway (AID 357; active means well fitted curve in either direction with a large enough effect, not every such curve was filed as active;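 further: ME-180 reporter cells stimulated with EGF at its EC50 level; on the % scale 0 is the no-effect control and ±100 the full control effect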). To be noted: ME-180 AP-1-bla reporter, EGF-induced, beta-lactamase ratio, 5 h; at 7.69 µM (top of the series) unless noted. The method in brief:
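First, ME-180 AP-1-bla cells were cultured overnight at 37 °C in low-serum Opti-MEM. Next, titrated compounds with EC50 EGF were incubated 5 hours. Finally, CCF4 was added for 2.5 hours and the 460/530 nm ratio recorded.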

In assay [2] the target is Cytochrome P450 1A2 (Homo sapiens) (UniProt P05177). In words: p450-cyp1a2 (AID 410; calls by dose curve; further: potency means the concentration at half of the fitted maximal effect;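 on activity change, negative = inhibition: -100% = full effect of reference inhibitor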). The method, boiled down: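 Inhibition was calculated relative to 57 uM furafylline (full inhibition). The reaction used human CYP1A2 at 20nM with Luciferin-ME at its Km, 100uM, driven by an NADPH-regenerating system for 60 min at room temperature.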
The nature of assay [3]: NFAT Signaling Pathway (AID 444; active means well fitted curve in either direction with a large enough effect, not every such curve was filed as active;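 further: carbachol stimulus at about its EC50 of 1 µM final; on the % scale 0 is the no-effect control and ±100 the full control effect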). As to conditions: Jurkat NFAT-bla M1, carbachol, beta-lactamase ratio, 5 h; at 7.69 µM (top of the series) unless noted. The method, boiled down: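 Jurkat cells with NFAT-driven β-lactamase reporter and co-expressed M1 receptor, stimulated with carbachol (final 1 uM, ~EC50), compound titration, 5 h at 37 °C. CCF4 loaded 1 h at RT; 460/530 nm ratio gave %activity and AC50.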

Assay [4] can be described thus: Stat Signaling Pathway (AID 446; active means well fitted curve in either direction with a large enough effect, not every such curve was filed as active;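 further: ME-180 cervical cancer cells given 40 pM IL-6 alongside compound; SIE-controlled beta-lactamase reporter measured as 460/530 nm FRET emission ratio; on the % scale 0 is the no-effect control and ±100 the full control effect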). To be noted: ME-180 SIE beta-lactamase reporter, IL-6 stimulated, 5 h; at 7.69 µM (top of the series) unless noted. The method in brief:
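Reporter line: ME-180 cervical carcinoma, SIE-beta-lactamase. Treatment: compound with 40 pM IL-6, 5 hrs, 37 C, in low-serum OPTI-MEM with 10 mM HEPES pH 7.3. Detection: 460/530 nm fluorescence.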

The target in assay [5] is Glucocorticoid receptor (Homo sapiens) (UniProt P04150). In words: GR-GFP Redistribution (AID 450;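 active means compounds whose dose series gives a full or clear partial fitted curve of increased nuclear translocation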; further: potency means the concentration at half of the fitted maximal effect). As to conditions: U2OS GR-GFP nuclear translocation, laser cytometry, 2 h.
Assay [6] has the same target. Briefly: GR-EFC Redistribution (AID 451; calls by dose curve; further: potency means the concentration at half of the fitted maximal effect). As to conditions: CHO-K1 GR-EFC translocation, beta-gal luminescence, 2 h. The method, boiled down: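 CHO-K1 cells expressing nuclear EA and GR-ED fragments of b-gal; compounds titrated up to 46 uM final, 2 h at 37 C. GR nuclear translocation read as complemented b-gal luminescence after 1 h RT detection.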
Assay [7] concerns the target 3',5'-cyclic-AMP phosphodiesterase 4B (Homo sapiens) (UniProt Q07343). In words: qHTS Assay for Inhibitors of PDE-IV (AID 607; active means well fitted activation curve with a large enough effect in the main read-out, with a control signal flat, not every such curve was filed as active; further: % of control where 0% means no effect). The method, boiled down:
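Cell-based read-out of cAMP via a modified cyclic nucleotide-gated channel and membrane potential dye (535/590 nm) in HEK293 cells expressing PDE4 endogenously. Compounds tested up to 22.9 uM final; 100 uM RO 20-1724 reference.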
In general terms: In qHTS, concentration-response curves come from the screen itself.

Assay [8] deals with Guanine nucleotide-binding protein G(i) subunit alpha-1 (Homo sapiens) (UniProt P63096). Briefly: qHTS Assay for Inhibitors of RGS12 GoLoco Motif Activity (Green Fluorophore) (AID 879).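 Further: 0% = labeled peptide with Gαi1 and full inhibition = labeled peptide alone without protein; negative values mean loss of peptide binding seen as reduced polarization.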 The method in brief:
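Fluorescence polarization assay: 50 nM Gαi1 with 10 nM FITC-labeled RGS12 GoLoco peptide in 10 mM Tris pH 7.5, 150 mM NaCl, 0.1 mM GDP, 0.05% NP40, 10 min at room temperature with compound.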

Assay [9] deals with Cytochrome P450 3A4 (Homo sapiens) (UniProt P08684). Briefly: qHTS Assay for Activators of Cytochrome P450 3A4 (AID 885). Further: nearly all actives have a fitted effect of over 65% in size. The method, boiled down:
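Signal was normalized against complete inhibition by 57 uM ketoconazole. The reaction used 20nM CYP3A4 with 25uM Luciferin-PPXE, 10-min compound preincubation and a 60-min NADPH-supported step at RT.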

A short description of assay [10]: qHTS Assay for Identification of Small Molecule Agonists for Thrombopoietin (TPO) Signaling Pathway (AID 917). Further: on the % scale 0 is the no-effect control and ±100 the full control effect. The method, boiled down: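 We measured Glycoprotein IIb promoter–luciferase output in IL-3-starved Ba/F3 murine cells expressing the human TPO receptor after 24 hrs at 37 C with compounds and 26 pM TPO.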
Assay [11] addresses Muscarinic acetylcholine receptor M1 (Rattus norvegicus) (UniProt P08482). In words: qHTS Assay for Antagonists of Acetylcholine Muscarinic M1 Receptor: Measurement of IP-One Response (AID 944). Further: nearly all actives have a fitted effect of over 75% in size. The method, boiled down: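 Steps: plate transfected CHO-M1 cells overnight; add test compound, 10 min; add carbachol (200 nM, EC80) in stimulation buffer with LiCl; incubate 30 min; add labelled IP1 tracer and anti-IP1 antibody in lysis buffer; read HTRF after 10 min.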

The target in assay [12] is Pyruvate kinase (Leishmania mexicana) (UniProt Q27686). In words: qHTS Validation Assay for Inhibitors of Leishmania Mexicana Pyruvate Kinase (AID 945).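 Further: 0% = DMSO only neutral control wells.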 The method, boiled down:
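Mutant LmPYK (E451W), 0.2 nM, plus 0.5 mM PEP and 0.1 mM ADP in 50 mM imidazole pH 7.2 containing 0.01% Tween 20 and 0.05% BSA. Incubated 1 h at room temperature; luminescence via PKLight, normalized to DMSO.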

In assay [13] the target is Pyruvate kinase PKM (Homo sapiens) (UniProt P14618). In words: qHTS Assay for Activators of Human Muscle Pyruvate Kinase (AID 954; active means well fitted curve in the direction sought with a large enough effect, not every such curve was filed as active;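 further: 0% = uninhibited enzyme and -100% = no enzyme or full thiadiazolimine inhibition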). The method in brief:
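Human PKM2 activity is measured as ATP generation, detected by luciferase-coupled luminescence. The enzyme (0.1 nM) acts on 0.5 mM PEP and 0.1 mM ADP for 1 h at ambient temperature; data are normalized to uninhibited and full-inhibition wells.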

Assay [14] concerns the target Alpha-galactosidase A (Homo sapiens) (UniProt P06280). Briefly: Counterscreen for Glucocerebrosidase Inhibitors: qHTS Assay for Human alpha-Galactosidase at pH 4.5 (AID 992). Further: 0% is about no effect. The method in brief: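 Quantitative HTS: compounds tested from 0.7 nM up to 77 uM against 2 nM enzyme with 80 uM 4-MU alpha-D-galactopyranoside. The 20 min room-temperature reaction is stopped with 1M NaOH/1M glycine, pH 10.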
Background: Counterscreens check selectivity or assay interference.

The target of assay [15] is alpha-glucosidase (Oryza sativa, rice) (UniProt Q653V4). In words: Counterscreen for Glucocerebrosidase Inhibitors: qHTS Assay for Rice alpha-Glucosidase at pH 5.0 (AID 997).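 Further: 0% = full activity with enzyme and -100% = basal without enzyme.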 The method, boiled down:
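Rice alpha-glucosidase (4 nM final) with 400 uM 4-methylumbelliferyl-alpha-D-glucopyranoside in citrate buffer pH 5.0, 20 min at room temperature, stopped at pH 10; fluorescence 365/440 nm, compounds 0.7 nM–77 uM, AC50 from Hill fits.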

Assay [16] has as its target Mitogen-activated protein kinase 10 (Mus musculus) (UniProt Q61831). Briefly: JNK3 AlphaScreen Assay (AID 530; active means well fitted curve in either direction with a large enough effect, not every such curve was filed as active). The method in brief:
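qHTS format: compounds tested as titrations against IL-1beta/TNF-alpha-activated HepG2 lysate JNK3 with biotin-GST-cJun substrate and 10 uM ATP at room temperature. Loss of anti-phospho-cJun AlphaScreen signal indicates inhibition.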
A general note: In Alpha technology, singlet oxygen from a donor bead excites a nearby acceptor bead.

The target in assay [17] is Cytochrome P450 2D6 (Homo sapiens) (UniProt P10635). In words: qHTS Assay for Inhibitors and Substrates of Cytochrome P450 2D6 (AID 891).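 Further: luciferin methyl ether substrate demethylated by CYP2D6 with NADPH regeneration; on the % scale 0 is the no-effect control and ±100 the full control effect; nearly all actives have a fitted effect of over 60% in size.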 The method, boiled down:
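Human CYP2D6 (5 nM) with 30 uM Luciferin-ME EGE (at Km) in 100 mM KPO4, compound preincubated 10 min, then NADPH regeneration system for 60 min at room temperature. Luciferin read by luminescence; normalized to 1.43 uM quinidine.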

The target in assay [18] is Cytochrome P450 2C19 (Homo sapiens) (UniProt P33261). In words: qHTS Assay for Inhibitors and Substrates of Cytochrome P450 2C19 (AID 899). Further: on the % scale 0 is the no-effect control and ±100 the full control effect; nearly all actives have a fitted effect of over 60% in size. The method in brief:
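Signal comes from luciferase acting on luciferin released by CYP2C19-mediated hydroxylation of Luciferin-H EGE, 10uM (KM). Assay mix: 5nM enzyme, 50mM KPO4; 60 min at 37C with NADPH regeneration. Data normalized against 57uM ketoconazole.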

Assay [19] is described as follows: qHTS Assay for Identification of Small Molecule Antagonists for NFkB Signaling Pathway (AID 895; active means well fitted inhibition curve with a large enough effect in the signal ratio, with a control signal flat, not every such curve was filed as active; the % refers to the signal ratio; further: on the % scale 0 is the no-effect control and ±100 the full control effect). The method, boiled down:
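ME-180 NFkB-bla cells (beta-lactamase under NFkB response element), plated overnight, treated with compound then 10 pM TNF alpha (about EC50) for 5 hrs at 37 C. LiveBLAzer FRET read at 460/530 nm emission, 405 nm excitation.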

The structures appear in SMILES notation. Unmarked numbers belong to inactive results. Records with an inconclusive call do not appear. Calls of active or inactive are those of the source. Unless noted, the call rests on the fitted dose curve; in most records, active means well fitted curve in the direction sought with a large enough effect; inconclusive means small, poorly fitted or top-dose-only effect, or another doubt; inactive means no such curve, though single readings can be large; an effect the other way counts as inactive or inconclusive.

Sequence of Cytochrome P450 3A4 (Homo sapiens) (P08684 whole entry, looked up): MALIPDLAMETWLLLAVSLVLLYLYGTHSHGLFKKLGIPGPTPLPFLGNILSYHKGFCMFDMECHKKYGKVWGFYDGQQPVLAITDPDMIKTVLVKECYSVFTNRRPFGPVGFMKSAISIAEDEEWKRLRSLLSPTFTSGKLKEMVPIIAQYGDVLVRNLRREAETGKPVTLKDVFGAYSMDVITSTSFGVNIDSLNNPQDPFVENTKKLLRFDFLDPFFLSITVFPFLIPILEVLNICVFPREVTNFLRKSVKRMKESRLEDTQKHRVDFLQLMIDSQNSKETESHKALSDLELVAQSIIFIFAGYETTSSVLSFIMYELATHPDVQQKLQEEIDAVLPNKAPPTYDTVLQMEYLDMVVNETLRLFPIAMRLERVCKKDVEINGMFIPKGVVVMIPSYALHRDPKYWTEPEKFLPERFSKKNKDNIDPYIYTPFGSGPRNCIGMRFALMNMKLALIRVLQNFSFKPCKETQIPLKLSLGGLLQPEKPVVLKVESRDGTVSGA
Sequence of Pyruvate kinase PKM (Homo sapiens) (P14618 whole entry, looked up): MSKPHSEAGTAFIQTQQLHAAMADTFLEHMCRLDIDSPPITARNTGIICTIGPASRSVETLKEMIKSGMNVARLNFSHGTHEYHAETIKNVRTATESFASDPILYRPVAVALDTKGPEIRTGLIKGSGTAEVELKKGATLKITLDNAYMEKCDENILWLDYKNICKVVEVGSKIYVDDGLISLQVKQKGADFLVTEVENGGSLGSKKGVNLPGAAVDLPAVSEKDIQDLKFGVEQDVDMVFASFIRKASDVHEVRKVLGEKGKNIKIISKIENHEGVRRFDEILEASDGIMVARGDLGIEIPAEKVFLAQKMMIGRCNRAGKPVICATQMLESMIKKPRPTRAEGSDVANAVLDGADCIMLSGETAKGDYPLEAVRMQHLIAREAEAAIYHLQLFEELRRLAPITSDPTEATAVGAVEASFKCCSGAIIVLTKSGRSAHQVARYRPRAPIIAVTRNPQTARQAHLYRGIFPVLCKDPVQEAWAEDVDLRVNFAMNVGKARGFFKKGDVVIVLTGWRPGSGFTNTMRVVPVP
Sequence of Alpha-galactosidase A (Homo sapiens) (P06280 whole entry, looked up): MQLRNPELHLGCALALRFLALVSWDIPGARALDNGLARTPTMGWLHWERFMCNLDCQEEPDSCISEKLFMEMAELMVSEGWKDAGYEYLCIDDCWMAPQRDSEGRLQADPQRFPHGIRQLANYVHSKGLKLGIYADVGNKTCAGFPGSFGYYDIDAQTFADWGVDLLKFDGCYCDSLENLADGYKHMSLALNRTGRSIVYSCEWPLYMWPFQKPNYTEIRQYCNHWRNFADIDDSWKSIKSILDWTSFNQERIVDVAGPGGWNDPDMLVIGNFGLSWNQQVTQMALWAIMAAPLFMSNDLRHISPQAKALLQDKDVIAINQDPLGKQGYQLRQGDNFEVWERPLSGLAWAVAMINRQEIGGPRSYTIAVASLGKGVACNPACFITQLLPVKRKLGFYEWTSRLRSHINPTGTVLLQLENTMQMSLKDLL
Sequence of Pyruvate kinase (Leishmania mexicana) (Q27686 2-499 E452W): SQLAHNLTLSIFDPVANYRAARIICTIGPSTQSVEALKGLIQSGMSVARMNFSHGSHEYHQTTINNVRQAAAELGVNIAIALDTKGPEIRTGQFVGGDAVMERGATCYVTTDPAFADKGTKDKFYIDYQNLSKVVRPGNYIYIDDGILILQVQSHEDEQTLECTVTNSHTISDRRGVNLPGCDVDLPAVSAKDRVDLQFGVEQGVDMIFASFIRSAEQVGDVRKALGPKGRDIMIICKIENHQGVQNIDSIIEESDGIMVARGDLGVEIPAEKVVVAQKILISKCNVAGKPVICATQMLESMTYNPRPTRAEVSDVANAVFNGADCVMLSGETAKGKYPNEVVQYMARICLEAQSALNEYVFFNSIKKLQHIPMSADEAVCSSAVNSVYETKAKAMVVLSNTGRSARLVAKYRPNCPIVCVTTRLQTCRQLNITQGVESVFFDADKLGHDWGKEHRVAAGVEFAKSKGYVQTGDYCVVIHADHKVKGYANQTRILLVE
Sequence of Glucocorticoid receptor (Homo sapiens) (P04150 whole entry, looked up, the tested form may be a part): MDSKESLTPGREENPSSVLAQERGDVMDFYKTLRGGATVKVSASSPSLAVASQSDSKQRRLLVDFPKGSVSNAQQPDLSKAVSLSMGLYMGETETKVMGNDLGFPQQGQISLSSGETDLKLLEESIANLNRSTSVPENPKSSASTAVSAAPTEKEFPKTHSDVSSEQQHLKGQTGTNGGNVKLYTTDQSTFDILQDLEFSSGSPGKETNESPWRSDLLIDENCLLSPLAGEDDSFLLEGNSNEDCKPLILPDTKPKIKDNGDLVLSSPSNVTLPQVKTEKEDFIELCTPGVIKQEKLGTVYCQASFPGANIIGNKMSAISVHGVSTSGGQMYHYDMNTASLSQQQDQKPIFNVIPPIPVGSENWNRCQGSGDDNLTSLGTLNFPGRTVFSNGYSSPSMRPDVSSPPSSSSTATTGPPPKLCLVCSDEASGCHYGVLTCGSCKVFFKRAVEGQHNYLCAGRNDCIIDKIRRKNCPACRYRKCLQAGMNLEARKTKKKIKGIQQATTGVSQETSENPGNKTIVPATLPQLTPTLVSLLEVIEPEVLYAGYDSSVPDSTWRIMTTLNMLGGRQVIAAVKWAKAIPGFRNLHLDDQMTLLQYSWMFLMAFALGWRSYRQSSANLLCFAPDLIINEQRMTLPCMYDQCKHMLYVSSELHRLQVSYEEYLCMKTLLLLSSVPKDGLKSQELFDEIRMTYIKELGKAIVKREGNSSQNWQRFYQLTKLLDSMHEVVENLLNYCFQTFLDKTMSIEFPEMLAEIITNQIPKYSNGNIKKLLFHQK
Sequence of Cytochrome P450 1A2 (Homo sapiens) (P05177 whole entry, looked up): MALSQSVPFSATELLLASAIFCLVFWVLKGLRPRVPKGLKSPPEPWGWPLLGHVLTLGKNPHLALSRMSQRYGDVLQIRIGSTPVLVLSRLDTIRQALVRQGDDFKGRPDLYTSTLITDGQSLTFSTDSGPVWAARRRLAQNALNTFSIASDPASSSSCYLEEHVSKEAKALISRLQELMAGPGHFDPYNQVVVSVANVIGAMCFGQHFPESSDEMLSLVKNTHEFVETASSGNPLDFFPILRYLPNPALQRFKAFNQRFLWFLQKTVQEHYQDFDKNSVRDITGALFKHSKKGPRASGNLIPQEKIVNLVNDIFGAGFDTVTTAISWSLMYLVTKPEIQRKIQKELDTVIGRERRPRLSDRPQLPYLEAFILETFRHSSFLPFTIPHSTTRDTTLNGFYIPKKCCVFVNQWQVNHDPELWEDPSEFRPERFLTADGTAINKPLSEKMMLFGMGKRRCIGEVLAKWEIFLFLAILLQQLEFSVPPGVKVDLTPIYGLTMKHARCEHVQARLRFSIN
Sequence of Guanine nucleotide-binding protein G(i) subunit alpha-1 (Homo sapiens) (P63096 whole entry, looked up): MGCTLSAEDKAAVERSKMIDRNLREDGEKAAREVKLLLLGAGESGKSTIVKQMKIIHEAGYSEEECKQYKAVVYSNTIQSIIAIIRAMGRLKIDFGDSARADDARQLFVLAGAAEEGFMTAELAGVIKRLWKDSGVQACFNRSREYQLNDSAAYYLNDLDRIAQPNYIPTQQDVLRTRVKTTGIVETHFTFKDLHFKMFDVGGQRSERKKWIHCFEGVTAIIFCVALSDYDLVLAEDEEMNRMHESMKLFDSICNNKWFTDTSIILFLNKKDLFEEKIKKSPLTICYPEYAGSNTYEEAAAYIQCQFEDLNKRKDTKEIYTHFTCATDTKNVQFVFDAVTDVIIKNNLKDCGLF
Sequence of 3',5'-cyclic-AMP phosphodiesterase 4B (Homo sapiens) (Q07343 whole entry, looked up): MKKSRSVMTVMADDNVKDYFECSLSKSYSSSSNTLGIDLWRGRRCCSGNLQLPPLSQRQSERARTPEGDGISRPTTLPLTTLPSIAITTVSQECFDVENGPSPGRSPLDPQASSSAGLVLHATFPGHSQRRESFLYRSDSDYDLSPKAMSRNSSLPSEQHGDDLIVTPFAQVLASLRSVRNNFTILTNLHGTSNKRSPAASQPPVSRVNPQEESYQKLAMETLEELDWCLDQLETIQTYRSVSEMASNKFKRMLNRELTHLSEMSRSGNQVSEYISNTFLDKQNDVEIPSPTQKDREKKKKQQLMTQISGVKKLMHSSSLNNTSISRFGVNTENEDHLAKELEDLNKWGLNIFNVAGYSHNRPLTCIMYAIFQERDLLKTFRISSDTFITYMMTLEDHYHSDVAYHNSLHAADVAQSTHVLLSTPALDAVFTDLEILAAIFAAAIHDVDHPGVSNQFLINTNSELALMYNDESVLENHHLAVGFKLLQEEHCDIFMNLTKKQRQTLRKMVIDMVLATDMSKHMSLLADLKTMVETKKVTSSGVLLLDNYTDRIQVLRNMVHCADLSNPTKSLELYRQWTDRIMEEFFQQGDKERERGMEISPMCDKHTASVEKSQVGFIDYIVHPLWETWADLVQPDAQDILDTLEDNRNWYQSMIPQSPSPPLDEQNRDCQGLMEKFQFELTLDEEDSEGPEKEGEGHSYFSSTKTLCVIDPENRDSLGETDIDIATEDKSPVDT
Sequence of Muscarinic acetylcholine receptor M1 (Rattus norvegicus) (P08482 whole entry, looked up): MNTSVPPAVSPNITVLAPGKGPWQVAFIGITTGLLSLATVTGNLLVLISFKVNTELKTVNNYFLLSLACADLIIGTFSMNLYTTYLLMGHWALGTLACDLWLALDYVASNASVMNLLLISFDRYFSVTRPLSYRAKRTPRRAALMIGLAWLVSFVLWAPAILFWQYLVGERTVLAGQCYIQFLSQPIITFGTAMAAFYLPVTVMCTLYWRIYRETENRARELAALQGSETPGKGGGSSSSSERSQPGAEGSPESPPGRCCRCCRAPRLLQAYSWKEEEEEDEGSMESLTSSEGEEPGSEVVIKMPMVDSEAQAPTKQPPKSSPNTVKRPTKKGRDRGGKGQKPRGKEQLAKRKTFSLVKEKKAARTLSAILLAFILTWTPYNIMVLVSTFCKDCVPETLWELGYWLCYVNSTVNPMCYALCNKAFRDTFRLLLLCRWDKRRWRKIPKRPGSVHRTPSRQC

Regarding `O=c1ccn([C@@H]2O[C@@H](COP(=O)(O)OP(=O)(O)O)[C@H](O)[C@@H]2O)c(=O)[nH]1`, the activity change, negative = inhibition in assay [1] is 4.38% [at 38 µM]; in [3], -1.51% [at 38 µM]. Also, the Potency entry in assay [2], in [7], in assay [9], in assay [11] and in assay [15] was “inactive” in each case. Also, the activity, negative = inhibition in assay [4] is 11.6% [at 38 µM]. For the same compound, the Potency in [5] and in assay [6] was above 46 µM each time. In addition, the compound was called inactive in assay [8], in [10], in [12], in assay [13] and in assay [14].

For the compound `CC1=C(\C=C/C(C)=C/C=C\C(C)=C\C(=O)Nc2ccc(O)cc2)C(C)(C)CCC1`, the activity change, negative = inhibition in assay [1] was -16.4% [at 38 µM]; in [3], -17.1% [at 38 µM]. The Potency entry in [2], in assay [16], in assay [7] and in assay [17] was “inactive” in each case. The activity, negative = inhibition in assay [4] was -11.2% [at 38 µM]. Moreover, the Potency in [5] and in [6] was above 46 µM throughout.

With `CC[N+](C)(CC)CCN1C(=O)c2ccccc2S1(=O)=O`, the figures for the activity change, negative = inhibition in assay [1] and in [3] were 7.73% and 6.78%, respectively. The Potency result in assay [2], in assay [16], in [7] and in [18] was “inactive” in each case. The activity, negative = inhibition in assay [4] is -3.07%. Besides, the Potency in [5] was above 46 µM; in assay [6], above 9.22 µM.

On to `CC1(C)CCC(NC(=O)[C@H](N)CCC(=O)O)CC1`, for which the activity change, negative = inhibition in assay [1] was 5.34% [at 38 µM]; in assay [3], 2.47% [at 38 µM]. Also, the Potency result in assay [2], in assay [7], in [19], in assay [11] and in assay [15] was “inactive” throughout. Moreover, the activity, negative = inhibition in [4] was -7.41% [at 38 µM]. In addition, the Potency in [5] and in [6] was above 46 µM in each case. The result in assay [8], in assay [10], in assay [12], in assay [13] and in assay [14] was inactive.

With `NNC(=O)CNc1cccc(Br)c1`, the activity change, negative = inhibition in assay [1] was -0.367%; in assay [3], -6.61%. Further, the results for the Potency in assay [2], in assay [5] and in [6] were 0.501 µM (active), above 46 µM and above 9.22 µM, respectively. Moreover, in [4], the activity, negative = inhibition is -6.81%. Further, the Potency entry in assay [16], in [7] and in [9] was “inactive” in each case.

As to `CCCCC[C@H](CC(=O)NO)C(=O)N[C@@H](C(=O)N1CCC[C@H]1CO)C(C)C`, the activity change, negative = inhibition was 26.8% [at 38 µM] in [1] and 6.72% [at 38 µM] in assay [3]. The Potency result in [2], in assay [7], in assay [9], in assay [18], in assay [11] and in [15] was “inactive” each time. The activity, negative = inhibition in assay [4] was 7.77% [at 38 µM]. Further, the Potency in assay [5] and in assay [6] was above 46 µM in each case. The compound was classed as inactive in assay [8], in [12], in assay [13] and in assay [14].
